The values below come from ChEMBL document CHEMBL3988442, “University of Dundee, Small-Polar-MMV Screening Library” (2021).

Each structure is given as a SMILES string. Potency and affinity values are given separately.

The target in the first assay is Protein translocase subunit SecA (Escherichia coli (strain K12)) (UniProt P10408). The assay can be described thus: Assay to Identify E. coli SecA ATPase Inhibitors. It counts as functional. More on the design: scale not given: direction of the effect not stated beside the values. To be noted: 30 µM.
Protein translocase subunit SecA (Escherichia coli (strain K12)), sequence (P10408 whole entry): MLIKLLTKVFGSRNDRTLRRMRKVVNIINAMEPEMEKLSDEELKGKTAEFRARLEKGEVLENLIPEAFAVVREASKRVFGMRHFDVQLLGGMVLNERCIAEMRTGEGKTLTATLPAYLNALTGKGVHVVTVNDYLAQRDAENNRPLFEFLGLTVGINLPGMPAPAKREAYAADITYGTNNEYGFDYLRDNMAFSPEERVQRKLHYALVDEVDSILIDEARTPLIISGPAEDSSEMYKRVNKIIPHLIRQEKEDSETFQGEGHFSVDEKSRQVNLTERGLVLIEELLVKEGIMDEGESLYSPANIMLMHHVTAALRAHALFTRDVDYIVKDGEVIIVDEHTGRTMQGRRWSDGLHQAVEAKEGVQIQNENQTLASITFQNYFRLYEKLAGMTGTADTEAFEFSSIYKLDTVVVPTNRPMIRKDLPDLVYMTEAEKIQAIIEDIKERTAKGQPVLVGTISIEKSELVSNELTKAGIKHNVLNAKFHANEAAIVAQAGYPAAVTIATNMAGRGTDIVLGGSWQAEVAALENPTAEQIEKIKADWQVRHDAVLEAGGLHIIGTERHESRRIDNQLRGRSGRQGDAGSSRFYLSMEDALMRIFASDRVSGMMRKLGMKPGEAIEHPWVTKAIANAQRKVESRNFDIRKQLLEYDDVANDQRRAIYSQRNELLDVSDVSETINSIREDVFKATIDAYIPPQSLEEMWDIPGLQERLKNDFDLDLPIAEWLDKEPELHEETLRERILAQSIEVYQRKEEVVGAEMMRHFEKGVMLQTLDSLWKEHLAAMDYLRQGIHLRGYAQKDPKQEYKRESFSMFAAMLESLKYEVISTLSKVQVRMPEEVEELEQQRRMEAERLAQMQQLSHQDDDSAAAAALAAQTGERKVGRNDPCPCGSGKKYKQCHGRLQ
Take `COc1cccc(CN2CCCC(Nc3cccc(F)c3)C2)c1O` (stereo not given): the Percent Effect was -5.42%.

As for `CS(=O)(=O)Cc1ccc(CNC(=O)c2cccnc2O)cc1`, the Percent Effect was -1.42%.

In the case of `N#Cc1ccnc(N2CCN(CC(O)c3cccc(F)c3)CC2)c1` (stereo not given), the Percent Effect was -4.31%.

As for `CN1C(=O)C[C@@H]2[C@@H]1CCN2S(=O)(=O)Cc1ccccc1`, the Percent Effect turned out to be 2.57%.

`Cn1ncc2c1C(COCC1CC1)CN(Cc1ccc(F)cc1)C2` (stereo not given): the Percent Effect is -0.87%.

With `CCC1=N[C@@]2(CC[C@@H]3CN(C(=O)NCC(C)C)C[C@@H]32)C(=O)N1CC(C)C`, the Percent Effect is -3.96%.

For `CC(O)CN1CCN(C(=O)c2cnn(-c3ccccc3F)c2)CC1` (stereo not given), the Percent Effect is -6%.

Take `O=C(CCc1nccs1)N1CCN(c2ccc(Br)cn2)CC1`: the Percent Effect is -7.37%.

For `Cc1cc(CN2CC[C@H]3C(=O)N(c4ccccc4)CCO[C@H]3C2)no1`, the Percent Effect was -3.31%.

For `Cn1cc(-c2csc(N3CCN(C(=O)OC(C)(C)C)CC3)n2)cn1`, the Percent Effect was -0.688%.

With `Cc1noc(C(C)C)c1C(=O)NCc1cccc(N(C)C)c1`, the Percent Effect was -7.07%.

In the case of `Cc1ccc(N2CCCc3sc(C(=O)NCc4cccnc4)nc32)nn1`, the Percent Effect was -3.86%.

For `Cc1nc2ccccc2nc1CN1CCCC1Cn1cncn1` (stereo not given), the Percent Effect is -0.371%.

Regarding `CC(C)C(=O)N1CCN(C(=O)CCc2nnc(-c3ccccc3)o2)CC1`, the Percent Effect was -1.03%.

`Cn1cnnc1C1CCCN(C(=O)NCc2ccc3c(c2)OCO3)C1` (stereo not given): the Percent Effect is -5.4%.

Take `CCn1cc(NC(=O)NCC2(N3CCOCC3)CCSC2)cn1` (stereo not given): the Percent Effect is -1.63%.

With `CS(=O)(=O)NC1CCN(C(=O)NCCNc2ccccn2)CC1`, the Percent Effect was -6.26%.

Regarding `Cc1cccc(-n2ncc(C(=O)N3CCn4c(C)nnc4C3)c2C)c1`, the Percent Effect was -5.28%.

For the molecule `O=C(c1cscn1)N1CCC[C@]2(C[C@H](OCC3CC3)CO2)C1`, the Percent Effect is -1.77%.

Take `N#Cc1cccnc1NCc1cccnc1N1CCC(C(N)=O)CC1`: the Percent Effect is -4.85%.

Take `c1cnc(NCc2noc3c2CN(CCN2CCCC2)CC3)nc1`: the Percent Effect was -1.82%.

As for `NC(=O)C1CCN(c2nc3nccc(-c4ccccc4)c3c(=O)[nH]2)CC1`, the Percent Effect was -4.01%.

With `Cc1cc(NC(=O)NCc2ccccn2)n(C)n1`, the Percent Effect is -3.34%.

As to `Fc1ccc(CN2CCC(c3nccnc3-n3ccnc3)CC2)cc1`, the Percent Effect was -8.16%.

For the molecule `O=C(c1ccc(-n2cccn2)nc1)N1CCCN(c2cccnn2)CC1`, the Percent Effect is -2.01%.

Take `CCN(CC)c1ccc(C(=O)NCc2cccnc2-n2cncn2)cn1`: the Percent Effect is -0.491%.

Take `CCCNC(=O)CCNC(=O)Cc1nc(-c2ccco2)oc1C`: the Percent Effect was -3.29%.

For `CN1CCCC(CNC(=O)N2CCN(Cc3ccon3)CC2)C1` (stereo not given), the Percent Effect was -5.29%.

As for `Cc1nc(C(C)(C)NC(=O)Nc2ccccc2)no1`, the Percent Effect was -11.3%.

As for `CSCc1cccc(S(=O)(=O)NCCCN2CCOCC2)c1`, the Percent Effect is -6.05%.

For the molecule `CN(Cc1ccsc1)C(=O)Nc1cccnc1N1CCCC1`, the Percent Effect is -9.81%.

Take `CC(C)n1c(C2CCCN(Cc3ccnn3C)C2)nc2ccccc21` (stereo not given): the Percent Effect is -5.27%.

`Cc1cc(CC(=O)N2CCCC2c2nc(C(C)C)no2)on1` (stereo not given): the Percent Effect was -3.03%.

For the molecule `COc1cccc(CNc2nc(O)cc(C3CC(=O)N(C)C3)n2)c1` (stereo not given), the Percent Effect was determined as 1.85%.

In the case of `CC(=O)N1CCn2cc(CNC(=O)c3cccn3C)nc2C1`, the Percent Effect is -2.25%.

For the molecule `O=C1CC(c2ccccc2)C2(CCN(CC3CC3)CC2)N1` (stereo not given), the Percent Effect is -1.75%.

As for `CNC(=O)CSc1nc2c(cnn2Cc2ccc(F)cc2)c(=O)[nH]1`, the Percent Effect was -1.62%.

`Cc1nc(C(=O)N2CCC(Nc3cccnn3)CC2)cs1`: the Percent Effect is -9.75%.

In the case of `COc1cccc(OCc2cc(C(=O)NC[C@H]3CCCN3)n[nH]2)c1`, the Percent Effect was -3.48%.

On to `Cc1ccc(CN2CCc3ncnc(C4CCOC4)c3CC2)s1` (stereo not given), for which the Percent Effect stood at 1.24%.

The target in the next assay is T1, Ubiquitin-activating enzyme e1, putative (Leishmania donovani (strain BPK282A1)) (UniProt E9BSI1).
T1 sequence (whole entry): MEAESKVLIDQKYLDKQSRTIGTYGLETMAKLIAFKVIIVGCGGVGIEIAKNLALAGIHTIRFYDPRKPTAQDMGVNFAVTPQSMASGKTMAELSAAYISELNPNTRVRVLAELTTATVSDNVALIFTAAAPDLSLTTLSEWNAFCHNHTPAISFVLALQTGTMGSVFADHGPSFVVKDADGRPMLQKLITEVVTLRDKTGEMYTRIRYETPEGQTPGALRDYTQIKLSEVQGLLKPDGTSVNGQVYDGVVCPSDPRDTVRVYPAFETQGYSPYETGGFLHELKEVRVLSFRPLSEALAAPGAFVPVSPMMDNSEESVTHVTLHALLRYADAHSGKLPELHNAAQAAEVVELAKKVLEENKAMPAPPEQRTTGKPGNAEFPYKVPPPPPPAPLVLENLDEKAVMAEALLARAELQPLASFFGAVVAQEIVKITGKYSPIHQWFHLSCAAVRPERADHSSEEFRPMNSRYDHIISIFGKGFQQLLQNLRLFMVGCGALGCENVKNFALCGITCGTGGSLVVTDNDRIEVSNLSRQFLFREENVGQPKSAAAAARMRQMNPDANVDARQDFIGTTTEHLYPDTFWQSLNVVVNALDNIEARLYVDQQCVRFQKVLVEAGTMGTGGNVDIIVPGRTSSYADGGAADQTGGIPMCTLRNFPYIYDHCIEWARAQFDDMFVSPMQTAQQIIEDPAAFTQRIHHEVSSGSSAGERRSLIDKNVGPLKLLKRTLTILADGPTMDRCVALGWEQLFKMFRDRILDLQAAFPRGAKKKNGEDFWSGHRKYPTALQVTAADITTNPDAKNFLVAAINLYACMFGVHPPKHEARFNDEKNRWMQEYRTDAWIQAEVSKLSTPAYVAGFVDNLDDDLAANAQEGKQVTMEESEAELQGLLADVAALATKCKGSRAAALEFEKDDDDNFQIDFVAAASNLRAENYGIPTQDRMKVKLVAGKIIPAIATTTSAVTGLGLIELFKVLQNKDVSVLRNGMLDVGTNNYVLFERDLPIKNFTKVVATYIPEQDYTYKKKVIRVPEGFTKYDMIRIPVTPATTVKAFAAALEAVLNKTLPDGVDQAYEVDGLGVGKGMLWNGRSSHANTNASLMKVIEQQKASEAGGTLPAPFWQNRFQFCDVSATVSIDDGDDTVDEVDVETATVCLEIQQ
The assay can be described thus: Leishmania donovani Ubiquitin Activating Enzyme (LdE1). Type of assay: functional. More on the design: scale not given: direction of the effect not stated beside the values. As to conditions: 30 µM.
For `COc1cccc(CN2CCCC(Nc3cccc(F)c3)C2)c1O` (stereo not given), the Percent Effect is 10.8%.

As to `CS(=O)(=O)Cc1ccc(CNC(=O)c2cccnc2O)cc1`, the Percent Effect stood at 13.9%.

Regarding `N#Cc1ccnc(N2CCN(CC(O)c3cccc(F)c3)CC2)c1` (stereo not given), the Percent Effect was found to be 2.7%.

`CN1C(=O)C[C@@H]2[C@@H]1CCN2S(=O)(=O)Cc1ccccc1`: the Percent Effect came to 2.74%.

Regarding `Cn1ncc2c1C(COCC1CC1)CN(Cc1ccc(F)cc1)C2` (stereo not given), the Percent Effect is 18.9%.

With `CCC1=N[C@@]2(CC[C@@H]3CN(C(=O)NCC(C)C)C[C@@H]32)C(=O)N1CC(C)C`, the Percent Effect was determined as 8%.

In the case of `CC(O)CN1CCN(C(=O)c2cnn(-c3ccccc3F)c2)CC1` (stereo not given), the Percent Effect was found to be 13.3%.

Turning to `O=C(CCc1nccs1)N1CCN(c2ccc(Br)cn2)CC1`, the Percent Effect is 7.79%.

Consider `Cc1cc(CN2CC[C@H]3C(=O)N(c4ccccc4)CCO[C@H]3C2)no1`, for which the Percent Effect was 21.3%.

For `Cn1cc(-c2csc(N3CCN(C(=O)OC(C)(C)C)CC3)n2)cn1`, the Percent Effect worked out at 4.17%.

Regarding `Cc1noc(C(C)C)c1C(=O)NCc1cccc(N(C)C)c1`, the Percent Effect was determined as 18.2%.

On to `Cc1ccc(N2CCCc3sc(C(=O)NCc4cccnc4)nc32)nn1`, for which the Percent Effect was -8.22%.

Regarding `Cc1nc2ccccc2nc1CN1CCCC1Cn1cncn1` (stereo not given), the Percent Effect worked out at 20.8%.

As to `CC(C)C(=O)N1CCN(C(=O)CCc2nnc(-c3ccccc3)o2)CC1`, the Percent Effect turned out to be 5.06%.

As for `Cn1cnnc1C1CCCN(C(=O)NCc2ccc3c(c2)OCO3)C1` (stereo not given), the Percent Effect is -10.4%.

As for `CCn1cc(NC(=O)NCC2(N3CCOCC3)CCSC2)cn1` (stereo not given), the Percent Effect turned out to be 13.5%.

In the case of `CS(=O)(=O)NC1CCN(C(=O)NCCNc2ccccn2)CC1`, the Percent Effect was determined as 10.8%.

On to `Cc1cccc(-n2ncc(C(=O)N3CCn4c(C)nnc4C3)c2C)c1`, for which the Percent Effect is 13.2%.

With `O=C(c1cscn1)N1CCC[C@]2(C[C@H](OCC3CC3)CO2)C1`, the Percent Effect is -2.67%.

As to `N#Cc1cccnc1NCc1cccnc1N1CCC(C(N)=O)CC1`, the Percent Effect is 8.11%.

For the molecule `c1cnc(NCc2noc3c2CN(CCN2CCCC2)CC3)nc1`, the Percent Effect came to 8%.

As to `NC(=O)C1CCN(c2nc3nccc(-c4ccccc4)c3c(=O)[nH]2)CC1`, the Percent Effect amounted to 2.74%.

In the case of `Cc1cc(NC(=O)NCc2ccccn2)n(C)n1`, the Percent Effect is -6.33%.

In the case of `Fc1ccc(CN2CCC(c3nccnc3-n3ccnc3)CC2)cc1`, the Percent Effect came to 17.6%.

Take `O=C(c1ccc(-n2cccn2)nc1)N1CCCN(c2cccnn2)CC1`: the Percent Effect amounted to 0%.

Consider `CCN(CC)c1ccc(C(=O)NCc2cccnc2-n2cncn2)cn1`, for which the Percent Effect worked out at 8.11%.

For the molecule `CCCNC(=O)CCNC(=O)Cc1nc(-c2ccco2)oc1C`, the Percent Effect is 2.67%.

For `CN1CCCC(CNC(=O)N2CCN(Cc3ccon3)CC2)C1` (stereo not given), the Percent Effect came to 2.67%.

In the case of `Cc1nc(C(C)(C)NC(=O)Nc2ccccc2)no1`, the Percent Effect is -2.74%.

For the molecule `CSCc1cccc(S(=O)(=O)NCCCN2CCOCC2)c1`, the Percent Effect came out at 5.2%.

As to `CN(Cc1ccsc1)C(=O)Nc1cccnc1N1CCCC1`, the Percent Effect is 7.89%.

In the case of `CC(C)n1c(C2CCCN(Cc3ccnn3C)C2)nc2ccccc21` (stereo not given), the Percent Effect is 5.33%.

In the case of `Cc1cc(CC(=O)N2CCCC2c2nc(C(C)C)no2)on1` (stereo not given), the Percent Effect was determined as 20.8%.

For the molecule `COc1cccc(CNc2nc(O)cc(C3CC(=O)N(C)C3)n2)c1` (stereo not given), the Percent Effect is 12.2%.

With `CC(=O)N1CCn2cc(CNC(=O)c3cccn3C)nc2C1`, the Percent Effect is 13.3%.

Turning to `O=C1CC(c2ccccc2)C2(CCN(CC3CC3)CC2)N1` (stereo not given), the Percent Effect amounted to 10.7%.

Regarding `CNC(=O)CSc1nc2c(cnn2Cc2ccc(F)cc2)c(=O)[nH]1`, the Percent Effect amounted to 11%.

`Cc1nc(C(=O)N2CCC(Nc3cccnn3)CC2)cs1`: the Percent Effect was 7.79%.

Take `COc1cccc(OCc2cc(C(=O)NC[C@H]3CCCN3)n[nH]2)c1`: the Percent Effect stood at 15.3%.

`Cc1ccc(CN2CCc3ncnc(C4CCOC4)c3CC2)s1` (stereo not given): the Percent Effect was 10.7%.
